Measured values as given in the supplement of paper PMC8975748.
Where a name gives a salt, the structure may show the parent alone. ± gives the standard deviation of the averaged measurements.

Legend:
[1] = tested on: Saccharomyces cerevisiae BY4741 SeMeCo community; assay: z-score of prototroph abundance vs DMSO median; higher = larger share of this subpopulation than in DMSO controls; settings: 10 µM; 24 h; SM minimal medium; subpopulation (auxotrophy): Prototroph
Procedure, shortened: (§1)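 A Saccharomyces cerevisiae BY4741 community carried four plasmids, each restoring one auxotrophy and encoding a distinct fluorescent protein. It was pre-grown overnight to OD600 1.0, diluted to 0.3, and 70 µl was added to 384-well plates acoustically predosed with library drugs (10 µM final), then grown 24 h in minimal SM medium. Cells were paraformaldehyde-fixed and imaged by automated confocal microscopy, with single-auxotroph fluorescent strains setting thresholds and autofluorescence correction. Each subpopulation's abundance was scored as a z-score against the vehicle-well median.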

[2] = tested on: Saccharomyces cerevisiae BY4741 SeMeCo community; assay: z-score of subpopulation abundance vs DMSO median, subpopulation auxotrophic for M; higher = larger share of this subpopulation than in DMSO controls; settings: 10 µM; 24 h; SM minimal medium; subpopulation (auxotrophy): M
Procedure, shortened: as §1

[3] = tested on: Saccharomyces cerevisiae BY4741 SeMeCo community; assay: z-score of subpopulation abundance vs DMSO median, subpopulation auxotrophic for U; higher = larger share of this subpopulation than in DMSO controls; settings: 10 µM; 24 h; SM minimal medium; subpopulation (auxotrophy): U
Procedure, shortened: as §1

[4] = tested on: Saccharomyces cerevisiae BY4741 SeMeCo community; assay: z-score of subpopulation abundance vs DMSO median, subpopulation auxotrophic for H; higher = larger share of this subpopulation than in DMSO controls; settings: 10 µM; 24 h; SM minimal medium; subpopulation (auxotrophy): H
Procedure, shortened: as §1

[5] = tested on: Saccharomyces cerevisiae BY4741 SeMeCo community; assay: z-score of subpopulation abundance vs DMSO median, subpopulation auxotrophic for LU; higher = larger share of this subpopulation than in DMSO controls; settings: 10 µM; 24 h; SM minimal medium; subpopulation (auxotrophy): LU
Procedure, shortened: as §1

[6] = tested on: Saccharomyces cerevisiae BY4741 SeMeCo community; assay: z-score of subpopulation abundance vs DMSO median, subpopulation auxotrophic for LM; higher = larger share of this subpopulation than in DMSO controls; settings: 10 µM; 24 h; SM minimal medium; subpopulation (auxotrophy): LM
Procedure, shortened: as §1

[7] = tested on: Saccharomyces cerevisiae BY4741 SeMeCo community; assay: z-score of subpopulation abundance vs DMSO median, subpopulation auxotrophic for HM; higher = larger share of this subpopulation than in DMSO controls; settings: 10 µM; 24 h; SM minimal medium; subpopulation (auxotrophy): HM
Procedure, shortened: as §1

[8] = tested on: Saccharomyces cerevisiae BY4741 SeMeCo community; assay: z-score of subpopulation abundance vs DMSO median, subpopulation auxotrophic for HU; higher = larger share of this subpopulation than in DMSO controls; settings: 10 µM; 24 h; SM minimal medium; subpopulation (auxotrophy): HU
Procedure, shortened: as §1

[9] = tested on: Saccharomyces cerevisiae BY4741 SeMeCo community; assay: z-score of subpopulation abundance vs DMSO median, subpopulation auxotrophic for HLU; higher = larger share of this subpopulation than in DMSO controls; settings: 10 µM; 24 h; SM minimal medium; subpopulation (auxotrophy): HLU
Procedure, shortened: as §1

[10] = tested on: Saccharomyces cerevisiae BY4741 SeMeCo community; assay: z-score of subpopulation abundance vs DMSO median, subpopulation auxotrophic for HLM; higher = larger share of this subpopulation than in DMSO controls; settings: 10 µM; 24 h; SM minimal medium; subpopulation (auxotrophy): HLM
Procedure, shortened: as §1

[11] = tested on: Saccharomyces cerevisiae BY4741 SeMeCo community; assay: z-score of subpopulation abundance vs DMSO median, subpopulation auxotrophic for HUM; higher = larger share of this subpopulation than in DMSO controls; settings: 10 µM; 24 h; SM minimal medium; subpopulation (auxotrophy): HUM
Procedure, shortened: as §1

[12] = tested on: Saccharomyces cerevisiae BY4741 SeMeCo community; assay: z-score of subpopulation abundance vs DMSO median, subpopulation auxotrophic for LUM; higher = larger share of this subpopulation than in DMSO controls; settings: 10 µM; 24 h; SM minimal medium; subpopulation (auxotrophy): LUM
Procedure, shortened: as §1

[13] = tested on: Saccharomyces cerevisiae BY4741 SeMeCo community; assay: z-score of subpopulation abundance vs DMSO median, subpopulation auxotrophic for HL; higher = larger share of this subpopulation than in DMSO controls; settings: 10 µM; 24 h; SM minimal medium; subpopulation (auxotrophy): HL
Procedure, shortened: as §1

[14] = tested on: Saccharomyces cerevisiae BY4741 SeMeCo community; assay: z-score of subpopulation abundance vs DMSO median, subpopulation auxotrophic for HLUM; higher = larger share of this subpopulation than in DMSO controls; settings: 10 µM; 24 h; SM minimal medium; subpopulation (auxotrophy): HLUM
Procedure, shortened: as §1

[15] = tested on: Saccharomyces cerevisiae BY4741 SeMeCo community; assay: mean cell size (pixel area) (pixels); higher = larger cells; settings: 10 µM; 24 h; SM minimal medium
Procedure, shortened: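 A fluorescent Saccharomyces cerevisiae BY4741 community carrying four plasmids was used, with each plasmid complementing one auxotrophy and bearing a fluorescent marker. An overnight preculture at OD600 = 1.0 was diluted to OD600 = 0.3, and 70 µl went into 384-well plates acoustically predosed with drug (final 10 µM) in SM medium for 24 h. After paraformaldehyde fixation, cells were imaged by automated confocal microscopy and analysed in Harmony, giving the mean cell pixel area per well. Each value is the average of 3 replicates. Same SeMeCo high-content imaging drug screen: Selleck FDA-approved drugs at 10 µM, 24 h in SM medium, 384-well plates, 3 replicates.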

[16] = tested on: Saccharomyces cerevisiae BY4741 SeMeCo community; assay: z-score of subpopulation abundance vs DMSO median, subpopulation auxotrophic for UM; higher = larger share of this subpopulation than in DMSO controls; settings: 10 µM; 24 h; SM minimal medium; subpopulation (auxotrophy): UM
Procedure, shortened: as §1

Compound: O=C1CN2Cc3c(ccc(Cl)c3Cl)N=C2N1 [Anagrelide HCl]
- z-score of prototroph abundance [1]: 0.08
- z-score of subpopulation abundance [2]: -0.78
- z-score of subpopulation abundance [3]: -0.23
- z-score of subpopulation abundance [4]: -0.25
- z-score of subpopulation abundance [5]: -0.64
- z-score of subpopulation abundance [6]: -0.53
- z-score of subpopulation abundance [7]: -0.37
- z-score of subpopulation abundance [8]: 0.3
- z-score of subpopulation abundance [9]: 0.58
- z-score of subpopulation abundance [10]: 1.02
- z-score of subpopulation abundance [11]: 0.14
- z-score of subpopulation abundance [12]: -0.58

Compound: O=C1CC2(CCCC2)CC(=O)N1CCCCN1CCN(c2ncccn2)CC1 [Buspirone HCl]
- z-score of prototroph abundance [1]: 0.7
- z-score of subpopulation abundance [2]: -1.82
- z-score of subpopulation abundance [3]: 0.5
- z-score of subpopulation abundance [4]: -0.72
- z-score of subpopulation abundance [5]: 1.78
- z-score of subpopulation abundance [6]: -0.34
- z-score of subpopulation abundance [8]: -0.07
- z-score of subpopulation abundance [13]: 0
- z-score of subpopulation abundance [9]: -0.25
- z-score of subpopulation abundance [10]: -0.1
- z-score of subpopulation abundance [11]: -0.84
- z-score of subpopulation abundance [12]: -0.12
- z-score of subpopulation abundance [14]: 0.74

Compound: C[C@@H]1O[C@@H]1P(=O)(O)O [Fosfomycin Disodium]
- mean cell size [15]: 12 ± 0.14
- z-score of subpopulation abundance [2]: -0.48
- z-score of subpopulation abundance [3]: -0.22
- z-score of subpopulation abundance [4]: 0.63
- z-score of subpopulation abundance [5]: 0.6
- z-score of subpopulation abundance [6]: -0.25
- z-score of subpopulation abundance [7]: -0.52
- z-score of subpopulation abundance [8]: 0.04
- z-score of subpopulation abundance [13]: 0.86
- z-score of subpopulation abundance [9]: 0.52
- z-score of subpopulation abundance [10]: -0.12
- z-score of subpopulation abundance [11]: -0.19
- z-score of subpopulation abundance [12]: 0.06
- z-score of subpopulation abundance [14]: -0.05

Compound: COc1ccc2cc(C(=O)O)ccc2c1 [6-Methoxy-2-naphthoic acid]
- mean cell size [15]: 13.4 ± 0.15
- z-score of prototroph abundance [1]: 2.36
- z-score of subpopulation abundance [2]: -2.65
- z-score of subpopulation abundance [3]: -1.91
- z-score of subpopulation abundance [5]: -1.63
- z-score of subpopulation abundance [7]: 0.22
- z-score of subpopulation abundance [8]: -0.63
- z-score of subpopulation abundance [16]: -3.74
- z-score of subpopulation abundance [13]: 0.89
- z-score of subpopulation abundance [9]: 0.62
- z-score of subpopulation abundance [10]: 3.71
- z-score of subpopulation abundance [11]: -1.83
- z-score of subpopulation abundance [14]: 1.63

Compound: CC(=O)NO [Acetohydroxamic acid]
- mean cell size [15]: 12.5 ± 0.15
- z-score of subpopulation abundance [2]: -0.27
- z-score of subpopulation abundance [3]: -0.68
- z-score of subpopulation abundance [4]: 0.14
- z-score of subpopulation abundance [5]: -0.13
- z-score of subpopulation abundance [6]: 0.84
- z-score of subpopulation abundance [7]: 0.32
- z-score of subpopulation abundance [16]: -0.03
- z-score of subpopulation abundance [13]: 0.57
- z-score of subpopulation abundance [9]: 0.42
- z-score of subpopulation abundance [10]: 0.6
- z-score of subpopulation abundance [11]: 0.08
- z-score of subpopulation abundance [14]: 0.86

Compound: CC[C@@H](CO)NCCN[C@@H](CC)CO [Ethambutol 2HCl]
- mean cell size [15]: 12.46 ± 0.11
- z-score of prototroph abundance [1]: -0.36
- z-score of subpopulation abundance [2]: -0.81
- z-score of subpopulation abundance [4]: -1.02
- z-score of subpopulation abundance [5]: 1.65
- z-score of subpopulation abundance [6]: 0.23
- z-score of subpopulation abundance [7]: -0.9
- z-score of subpopulation abundance [8]: 0.27
- z-score of subpopulation abundance [16]: 1.23
- z-score of subpopulation abundance [13]: 0.36
- z-score of subpopulation abundance [9]: 0.56
- z-score of subpopulation abundance [10]: 0.16
- z-score of subpopulation abundance [11]: 0.7
- z-score of subpopulation abundance [12]: 1.15
- z-score of subpopulation abundance [14]: 0.6

Compound: COc1cc(N)c(Cl)cc1C(=O)NC1CCN(CCCOc2ccc(F)cc2)CC1OC (centres undefined) [Cisapride]
- mean cell size [15]: 12 ± 0.14
- z-score of prototroph abundance [1]: 1.03
- z-score of subpopulation abundance [2]: -1.29
- z-score of subpopulation abundance [3]: -0.14
- z-score of subpopulation abundance [5]: -0.54
- z-score of subpopulation abundance [6]: -0.7
- z-score of subpopulation abundance [7]: -1.22
- z-score of subpopulation abundance [16]: -0.35
- z-score of subpopulation abundance [13]: -0.95
- z-score of subpopulation abundance [9]: 0.37
- z-score of subpopulation abundance [10]: -0.82
- z-score of subpopulation abundance [11]: -0.94
- z-score of subpopulation abundance [12]: -0.18
- z-score of subpopulation abundance [14]: -0.17
